About 3,300 (8.5%) of roughly 39,000 compounds were called active. Many of the other results were omitted from the sample, so actives are more common in it than they were.

The subject of the assay is HepG2. The assay is described as follows: cytotoxicity call (relative viability < 0.9). Conditions: 10 µM.
`COc1ccc(CN2C[C@H](C)[C@@H](OC)CN(C)C(=O)c3cc(NC(=O)c4nc5ccccc5s4)ccc3OC[C@@H]2C)cc1`: the cytotoxicity call was “inactive”.

With `C[C@H]1CCCCO[C@@H](CN(C)S(=O)(=O)c2cn(C)cn2)[C@@H](C)CN([C@@H](C)CO)C(=O)c2cc(NC(=O)Nc3ccc(C(F)(F)F)cc3)ccc2O1`, the cytotoxicity call was “active”.

Take `Cc1ccc(S(=O)(=O)N2C[C@H](O)COC[C@@H]3O[C@H](CC(=O)N[C@H]4CCN(Cc5ccccc5)C4)CC[C@H]32)cc1`: the cytotoxicity call was “inactive”.

Turning to `C[C@@H]1CN([C@H](C)CO)C(=O)c2cc(NC(=O)C3CC3)ccc2O[C@@H]1CN(C)Cc1ccc2c(c1)OCO2`, the cytotoxicity call was “inactive”.

On to `C[C@H](CO)N1C[C@H](C)[C@H](CN(C)S(C)(=O)=O)OCCCC[C@H](C)Oc2ccc(NS(C)(=O)=O)cc2C1=O`, for which the cytotoxicity call was “inactive”.

Consider `Cc1ccc(S(=O)(=O)Nc2ccc3c(c2)C(=O)N([C@@H](C)CO)C[C@@H](C)[C@@H](CN(C)Cc2ccc(-c4ccccc4)cc2)O3)cc1`, for which the cytotoxicity call is “active”.

Take `C[C@@H]1CCCCO[C@@H](CN(C)C(=O)NC2CCCCC2)[C@@H](C)CN([C@H](C)CO)C(=O)c2cc(NC(=O)c3ccccc3)ccc2O1`: the cytotoxicity call is “inactive”.

Consider `C[C@@H]1CN([C@@H](C)CO)C(=O)c2cc(NC(=O)C3CCCCC3)ccc2O[C@@H]1CN(C)Cc1ccc(-c2ccccc2)cc1`, for which the cytotoxicity call is “active”.

With `C[C@@H]1CCCCO[C@H](CN(C)C(=O)c2ccccc2)[C@@H](C)CN([C@H](C)CO)C(=O)c2cc(NS(=O)(=O)c3ccc(Cl)cc3)ccc2O1`, the cytotoxicity call is “inactive”.

For `C[C@H](CO)N1C[C@H](C)[C@@H](CN(C)S(=O)(=O)c2cccs2)Oc2ccc(NC(=O)Cn3cnnn3)cc2CC1=O`, the cytotoxicity call is “inactive”.

Take `C[C@@H]1CCCCO[C@@H](CN(C)Cc2ccc3c(c2)OCO3)[C@H](C)CN([C@H](C)CO)C(=O)c2cc(NS(=O)(=O)c3cccs3)ccc2O1`: the cytotoxicity call was “inactive”.

Regarding `Cc1ccc(S(=O)(=O)Nc2ccc3c(c2)C(=O)N([C@@H](C)CO)C[C@H](C)[C@H](CN(C)C(=O)NC2CCCCC2)OCCCC[C@H](C)O3)cc1`, the cytotoxicity call was “inactive”.

As for `C[C@@H]1CN([C@@H](C)CO)C(=O)c2cc(NS(=O)(=O)c3ccc(F)cc3)ccc2O[C@@H](C)CCCCO[C@H]1CN(C)CC1CCCCC1`, the cytotoxicity call was “inactive”.

With `O=C(c1cccs1)N1c2ccccc2Sc2ccccc21`, the cytotoxicity call was “inactive”.

As for `C[C@@H]1CN([C@H](C)CO)C(=O)c2cc(C#CC3(O)CCCC3)cnc2O[C@H]1CN(C)C(=O)Cc1cccnc1`, the cytotoxicity call was “inactive”.

As for `O=c1nc(NCc2ccco2)cc[nH]1`, the cytotoxicity call was “inactive”.

On to `COc1ccc(NC(=O)N(C)C[C@@H]2OCCCC[C@@H](C)Oc3ccc(NC(=O)Nc4cccc5ccccc45)cc3C(=O)N([C@@H](C)CO)C[C@@H]2C)cc1`, for which the cytotoxicity call is “inactive”.

For the compound `Fc1cccc2c(Cl)ccnc12`, the cytotoxicity call is “inactive”.

In the case of `N=C(N=C(N)N)NCCc1ccccc1`, the cytotoxicity call was “active”.

Consider `C[C@H]1CN([C@@H](C)CO)C(=O)c2cc(C#CC3(O)CCCC3)cnc2O[C@@H]1CN(C)S(=O)(=O)c1ccccc1`, for which the cytotoxicity call was “inactive”.

Consider `C[C@@H]1CN([C@H](C)CO)C(=O)Cc2cc(NC(=O)Nc3ccccc3)ccc2O[C@H]1CN(C)Cc1ccc(-c2ccccc2)cc1`, for which the cytotoxicity call is “inactive”.

With `CC1CCC2(OC1)OC1CC3C4CC=C5CC(O)CCC5(C)C4CCC3(C)C1C2C` (stereo not given), the cytotoxicity call was “inactive”.

In the case of `CC(C)(C)NCC(O)COc1ccccc1C1CCCC1.O=S(=O)(O)O` (stereo not given), the cytotoxicity call is “active”.

Take `COC(=O)c1c(CC[C@@H](CO)NC(=O)N[C@H](Cn2cc(C3(O)CCCCC3)nn2)C(C)C)oc(C(C)=O)c1C(=O)OC`: the cytotoxicity call was “inactive”.

`CC(C)Cc1nc2ccccc2[nH]1`: the cytotoxicity call is “inactive”.

Regarding `C[C@@H]1CCCCO[C@@H](CN(C)Cc2ccc(C(F)(F)F)cc2)[C@@H](C)CN([C@@H](C)CO)C(=O)c2cc(NC(=O)Nc3ccc4c(c3)OCO4)ccc2O1`, the cytotoxicity call was “inactive”.

In the case of `Cc1ccc(S(=O)(=O)Nc2ccc3c(c2)CC(=O)N([C@@H](C)CO)C[C@@H](C)[C@@H](CN(C)C(=O)NC(C)C)O3)cc1`, the cytotoxicity call is “inactive”.

Turning to `CCC(=O)N(C)C[C@H]1Oc2ncc(C#C[C@@H](C)O)cc2C(=O)N([C@@H](C)CO)C[C@H]1C`, the cytotoxicity call was “inactive”.

For the compound `C[C@H]1CN([C@@H](C)CO)C(=O)CCCn2nncc2CO[C@H]1CN(C)S(=O)(=O)c1ccc(-n2cccn2)cc1`, the cytotoxicity call was “inactive”.

Take `CC(O)C(=O)[O-].[NH4+]` (stereo not given): the cytotoxicity call is “inactive”.

On to `CC(=O)N1CCC2(CC1)NC(=O)NC2=O`, for which the cytotoxicity call is “inactive”.

Take `C[C@@H]1CN([C@H](C)CO)C(=O)c2cc(NC(=O)Nc3ccc4c(c3)OCO4)ccc2O[C@H]1CN(C)Cc1ccc(Oc2ccccc2)cc1`: the cytotoxicity call is “inactive”.

With `C[C@@H]1CN([C@H](C)CO)C(=O)Cc2cc(NS(=O)(=O)c3ccc(Cl)cc3)ccc2O[C@@H]1CN(C)Cc1ccc(C(F)(F)F)cc1`, the cytotoxicity call was “inactive”.

Regarding `Cc1ccc(S(=O)(=O)Nc2ccc3c(c2)C(=O)N([C@H](C)CO)C[C@@H](C)[C@H](CN(C)C(=O)Cc2ccccc2)OCCCC[C@@H](C)O3)cc1`, the cytotoxicity call was “inactive”.

As for `C[C@@H]1CN([C@@H](C)CO)C(=O)Cc2cc(NC(=O)Cn3cnnn3)ccc2O[C@@H]1CN(C)C(=O)Nc1ccc2c(c1)OCO2`, the cytotoxicity call was “inactive”.

As to `C[C@@H]1CN([C@@H](C)CO)C(=O)c2cc(NC(=O)Cc3ccccc3)ccc2O[C@@H]1CN(C)Cc1ccc(Oc2ccccc2)cc1`, the cytotoxicity call is “active”.

With `Nc1c2c(nc3ccccc13)CCCC2`, the cytotoxicity call was “inactive”.

For the compound `O=C(NCCCO)c1cc2ccccc2oc1=O`, the cytotoxicity call is “inactive”.

The record behind these values is the antibiotic and cytotoxicity screens of Wong et al. (2023).
